# Data taken from PubChem BioAssay.
# “And” between values parts separate entries of the source, which are not always exact repeats. Equal entries are not always repeated. Results filed as inconclusive are left out. The source made the active and inactive calls. Unless noted, no stated cut-off is given here; in the data, active means inhibition above about 80%; inactive means the rest.
# Legend:
# [1] = JHH-DIPG-1 glioma cell viability, MIPE5.0 library, CellTiter-Glo luminescence, qHTS (AID 1347067; cut-off not given, nearly all actives have AC50 up to about 26 µM;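 further: cells exposed to compound for 48 hours before readout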); conditions: JHH-DIPG-1 glioma viability, CellTiter-Glo ATP luminescence
# [2] = SU-DIPG-XXV glioma cell viability, MIPE5.0 library, qHTS (AID 1347068; cut-off not given, nearly all actives have IC50 up to about 30 µM)
# [3] = sensitizers of A549 cells to miR-34 induction, primary screen, imaging, A549 dox-inducible miR-34, nuclei and caspase counts (AID 1347080;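 active means compounds whose cell count with miR-34 switched on is under 0.7 times the count with it off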); conditions: A549 miR-34 inducible, Hoechst nuclei count, 48 h
# [4] = survival rescue of mitochondrial mutant cells in low glucose, primary screen, MELAS cybrids, Rieske KO mouse fibroblasts, CellTiter-Glo (AID 1508586;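 active means mean z-score across replicates of 1.96 or higher in either the MELAS or the Rieske mutant cell line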;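 further: z relative to plate mean and SD of compound and empty wells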)
# [5] = LFS_MB_P medulloblastoma growth inhibition, cell-based, chromothripsis tumors, cisplatin or BGB combos (AID 1671449); conditions: LFS_MB_P medulloblastoma cells;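 further: cells exposed for 96 hours; 0% = vehicle DMSO and 100% = killing by high DMSO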
# [6] = HDN33 neuroblastoma growth inhibition, cell-based, chromothripsis tumors, cisplatin or BGB combos (AID 1671450); conditions: HDN33 neuroblastoma cells, stronger effect = higher value;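 further: cells exposed to compound for four days; 0% = vehicle DMSO and 100% = cell killing by high DMSO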
# [7] = ICB984 medulloblastoma cell growth inhibition, synergistic combos for chromothripsis tumors, cisplatin or BGB combos (AID 1671451; call rule not given here;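 further: cells exposed for 96 hours before readout; 0% = vehicle DMSO and 100% = killing by high DMSO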); conditions: ICB984 medulloblastoma cells, drug combinations, stronger effect = higher value
# [8] = LFS_MB_1R medulloblastoma cell growth inhibition, synergistic combos for chromothripsis tumors, cisplatin or BGB combos (AID 1671452); conditions: LFS_MB_1R medulloblastoma cells, stronger effect = higher value;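 further: cells exposed for 96 hours before readout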
# [9] = HTB85 osteosarcoma cell growth inhibition, synergistic combos for chromothripsis tumors, BGB or cisplatin IC20 combos (AID 1671453); conditions: HTB85 osteosarcoma cells, drug combinations, stronger effect = higher value;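 further: cells exposed for 96 hours before readout; 0% = vehicle DMSO and 100% = high DMSO killing control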
# [10] = measured here: combination with BGB IC40, at 0.05 µM
smiles,measurement,setting,value
Nc1nc(F)nc2c1ncn2C1OC(COP(=O)(O)O)C(O)C1O (stereo not drawn),outcome,[1],inactive
same,outcome,[2],inactive
same,fold change,"[3]; stronger effect = lower value, cell number ratio, induced over uninduced",0.831 (inactive)
same,fold change,[3]; measured here: relative caspase fold change +Dox/-Dox,1.44
same,cell count,"[3]; measured here: total cells with miR-34 induction, stronger effect = lower value",1120
same,cell count,[3]; measured here: total cells without miR-34 induction,1350
same,z-score,"[4]; MELAS cybrid survival, CellTiter-Glo 48 h, stronger effect = higher value",1.34 (inactive)
same,z-score,"[4]; Rieske KO mouse fibroblast survival, CellTiter-Glo 72 h",0.326
same,inhibition,"[5]; at 0.5 µM, stronger effect = higher value",-6.1% (inactive) and -16% (inactive)
same,inhibition,"[5]; measured here: combination with BGB IC20, at 0.005 µM",-22.8% and 0.183%
same,inhibition,"[5]; measured here: combination with BGB IC40, at 0.005 µM",-34.6% and 88.8%
same,inhibition,[5]; [10],-38.1% and -2.46%
same,inhibition,"[5]; measured here: combination with cisplatin, at 0.5 µM, stronger effect = higher value",-18.5% and -25%
same,inhibition,"[5]; measured here: combination with cisplatin, at 5 µM, stronger effect = higher value",-36% and -9.03%
same,inhibition,"[6]; BGB combo, at 5 µM",8.47% and 22.7%
same,inhibition,[6]; at 0.5 µM,-18.9% (inactive) and 5.11% (inactive)
same,inhibition,"[6]; cisplatin combo, at 5 µM",34% and 24.2%
same,inhibition,"[6]; measured here: with BGB IC20 combination, at 0.5 µM",-23% and -1.08%
same,inhibition,"[6]; measured here: with cisplatin IC20 combination, at 0.5 µM",-13.9% and 12.9%
same,inhibition,"[6]; single agent, at 5 µM",32.2% and 15.4%
same,inhibition,"[7]; BGB IC20 combo, at 0.005 µM",-19.2% and -1.57%
same,inhibition,"[7]; BGB IC40 combo, at 0.005 µM",-13.6% and -18.3%
same,inhibition,"[7]; BGB IC40 combo, at 0.05 µM",-31.2% and -1.01%
same,inhibition,[7]; at 0.5 µM,-29.2% (inactive) and -28.4% (inactive)
same,inhibition,"[7]; cisplatin combo, at 0.05 µM",-35.9% and -6.12%
same,inhibition,"[7]; cisplatin combo, at 0.5 µM",-20.9% and -39.7%
same,inhibition,"[7]; cisplatin combo, at 5 µM",-37.1% and 11.4%
same,inhibition,"[7]; measured here: 5 uM single agent, at 5 µM",0.546% and -0.896%
same,inhibition,[8]; at 0.5 µM,-6.95% (inactive) and -19.6% (inactive)
same,inhibition,[8]; [10],-26.6% and -4.09%
same,inhibition,"[8]; measured here: combination with cisplatin, at 0.5 µM",-0.649% and -47.1%
same,inhibition,"[8]; measured here: combination with cisplatin, at 5 µM",-27.4% and 0.798%
same,inhibition,[9]; at 0.5 µM,-3.37% (inactive) and -4.43% (inactive)
same,inhibition,"[9]; measured here: with BGB IC20, at 0.5 µM",-4.86% and 13.2%
same,inhibition,"[9]; measured here: with BGB IC20, at 5 µM",45.3% and 42.7%
same,inhibition,"[9]; measured here: with cisplatin IC20, at 0.5 µM",-6.04% and -18.8%
same,inhibition,"[9]; measured here: with cisplatin IC20, at 5 µM",12.2% and 45.7%
same,inhibition,"[9]; single agent, at 5 µM",36% and 50.6%
